The values that follow come from PubChem BioAssay (NCATS).

Records with an inconclusive call do not appear. Active and inactive are the calls of the source. Unless noted, calls come from the whole dose curve; as a rule, active = well fitted curve in the direction sought with a large enough effect; inconclusive = small, poorly fitted or top-dose-only effect, or another doubt; inactive = no such curve, though single readings can be large; an effect the other way counts as inactive or inconclusive.

Assay [1] addresses ATP-dependent DNA helicase Q1 (Homo sapiens) (UniProt P46063). The experiment in a line: qHTS Validation Assay for Inhibitors of RecQ-Like Dna Helicase 1 (RECQ1) (AID 2353). The gist of the method:
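RECQ1T1 50 nM; forked duplex (20 bp + 30-nt ss tails) 200 nM, ATP 2 mM final; pH 8.0, 2 mM MgCl2, 2.5 ug/ml poly(dI-dC); 15 min compound preincubation; discontinuous kinetic read over 2 h at RT.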
For orientation: Quantitative high-throughput screening tests each substance at several concentrations.

The target of assay [2] is RecQ-like DNA helicase BLM (Homo sapiens) (UniProt P54132). The experiment in a line: qHTS Validation Assay for Inhibitors of Bloom's syndrome helicase (BLM) (AID 2364). Summed up:
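50 nM BLM preincubated 15 min at room temperature with compound in pH 8.0 Tris buffer containing 2.5 ug/ml poly(dI-dC); started with 200 nM TAMRA/BHQ-2 forked duplex and 2 mM ATP (final). Unwinding read as TAMRA fluorescence increase, two reads 2 h apart.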

The nature of assay [3]: Cytometric Cell-Based qHTS for Inhibitors of the mTORC1 Signaling Pathway in MEF (Tsc2-/-, p53-/-) Cells (AID 2660).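 Note: Tsc2 and p53 null MEFs carrying empty vector with compound for 24 h; percent of cells above a phospho-rpS6 to PI ratio cutoff in each well; series mostly up to about 38 µM.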 The gist of the method: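 Readout: Alexa-488 phospho-rpS6 (Ser235/236) intensity divided by PI intensity, thresholded against 7.5 nM rapamycin wells and reported as % positive cells. PI cell count served as the viability measure. Compound exposure was 24 hrs at 37 degree Celsius.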

A short description of assay [4]: High Content Imaging Cell-Based qHTS for Inhibitors of the mTORC1 Signaling Pathway in MEF (Tsc2-/-, p53-/-) Cells (AID 2666).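 Note: percent of cells scored positive for phospho-rpS6 Ser235/236 immunostaining by imaging.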 Note: potency is the fitted concentration of half-maximal effect. The gist of the method:
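MEF Tsc2-/- p53-/- (empty vector), DMEM/10% FBS; cpd 24 h 37 °C; PFA fix, Alexa-488 p-rpS6 S235/236 Ab, Hoechst; imaged; rapamycin-defined inhibition; % positive cells/well.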

Assay [5] in a line: High Content Imaging Cell-Based qHTS for Inhibitors of the mTORC1 Signaling Pathway in MEF Cells (AID 2667).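 Note: Tsc2-/- p53-/- MEFs stably re-expressing wild-type Tsc2 exposed 24 h; series mostly up to about 38 µM.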 Summed up: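 Read-out is the share of phospho-rpS6-positive cells per well, from Hoechst-normalized Alexa-488 Ser235/236 staining imaged on IN Cell. Cells: WT Tsc2-expressing Tsc2-/-, p53-/- MEFs exposed to compound for 24 hrs.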
Assay [6] can be described thus: Cytometry Cell-Based qHTS for Inhibitors of the mTORC1 Signaling Pathway in MEF cells (AID 2668). Note: potency is the fitted concentration of half-maximal effect. The gist of the method:
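In MEFs grown in DMEM + 10% FBS, a 24 hrs compound exposure preceded imaging of phospho-rpS6 Ser235/236 by laser-scanning cytometry.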

Assay [7] can be described thus: Validation screen for small molecules that induce DNA re-replication in MCF 10A normal breast cells (AID 463097). Note: nearly all actives have a fitted effect of over 60% in size. Summed up: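 Following 48 hr compound incubation (37 C, 5% CO2), MCF 10A cells receive Hoechst for 40 min at 37 C. Nuclei are then scanned (excitation 405 nm, emission 500-530 nm) for total fluorescence intensity.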
Assay [8] has as its target Ubiquitin carboxyl-terminal hydrolase 2 (Homo sapiens) (UniProt O75604). The experiment in a line: qHTS Validation Assay for Inhibitors of Ubiquitin-specific Protease USP2a Using CHOP2 as the Reporter (AID 463106). The gist of the method: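 Fluorescence read-out at Ex 485nm/Em 531nm after 60min RT, following addition of 25nM Ub-CHOP2 plus 25nM reporter substrate to USP2 core (10nM) pretreated 30min with compound. Data normalized to NEM full inhibition; concentration-response curves fitted.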

Assay [9] has as its target DNA polymerase III PolC-type (Bacillus subtilis (strain 168)) (UniProt P13267). As to the kind of experiment: qHTS Validation Assay for the Inhibitors of DNA Replication in Gram-Positive Bacteria (AID 485295).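 Note: reconstituted holoenzyme with PolC plus beta clamp SSB and primase; PicoGreen fluorescence of double-stranded DNA made on primed circular M13 template; series mostly up to about 57 µM.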 The gist of the method:
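Inhibition of DNA synthesis by the reconstituted PolC holoenzyme, monitored through PicoGreen staining of dsDNA formed from ssM13Gori, dNTPs and NTPs, with compound preincubation and room-temperature reaction.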

The target in assay [10] is Tumor susceptibility gene 101 protein (Homo sapiens) (UniProt Q99816). The experiment in a line: qHTS Validation Assay for Iinhibitors of HIV-1 Budding by Blocking the Interaction of PTAP/TSG101 (AID 485342; calls by dose curve). The gist of the method:
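Compound wells held the Tsg101 binding domain (10 uM) and a FITC-conjugated PTAP peptide (50 nM) in buffer at pH 7.5 containing 0.15 M NaCl and 0.01% Tween 20; polarization was recorded after 20 min, r.t.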

The target of assay [11] is ATP-dependent 6-phosphofructokinase (Trypanosoma brucei brucei) (UniProt O15648). The experiment in a line: qHTS Validation Assay to Find Inhibitors of T. brucei phosphofructokinase (AID 485368). Note: potency is the fitted concentration of half-maximal effect. Summed up: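 Inhibition derived from concentration-response curves of luminescence, ranked by r2, response size and curve class; the underlying reaction used 1.25 nM PFK, 0.1 mM ATP and 0.5 mM F6P, 45 min, room temperature.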
Sequence of ATP-dependent 6-phosphofructokinase (Trypanosoma brucei brucei) (O15648 whole entry, looked up): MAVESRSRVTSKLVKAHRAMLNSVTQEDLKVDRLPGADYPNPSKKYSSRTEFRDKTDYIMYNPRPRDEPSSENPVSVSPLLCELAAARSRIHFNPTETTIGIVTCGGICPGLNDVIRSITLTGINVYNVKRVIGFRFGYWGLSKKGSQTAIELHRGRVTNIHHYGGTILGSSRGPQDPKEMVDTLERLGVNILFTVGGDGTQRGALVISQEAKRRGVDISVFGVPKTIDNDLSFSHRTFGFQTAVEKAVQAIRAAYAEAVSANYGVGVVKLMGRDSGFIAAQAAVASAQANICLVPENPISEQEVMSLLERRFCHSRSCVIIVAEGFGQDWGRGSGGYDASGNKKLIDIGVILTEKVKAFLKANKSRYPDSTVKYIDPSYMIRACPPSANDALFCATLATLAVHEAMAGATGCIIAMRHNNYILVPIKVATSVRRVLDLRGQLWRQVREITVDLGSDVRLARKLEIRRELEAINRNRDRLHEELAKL

Assay [12] in a line: Quantitative high throughput screen for delayed death inhibitors of the malarial parasite plastid, 48 hour incubation (AID 488752). Note: nearly all actives have a fitted effect of over 65% in size. Note: potency is the fitted concentration of half-maximal effect. The gist of the method:
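Cultures: infected erythrocytes at final 2% hematocrit and 0.1% parasitemia in Albumax-supplemented RPMI. Parasites express integrated firefly luciferase. Incubation with compound lasts 48 h before luminescent detection of remaining reporter activity.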

The target of assay [13] is Thioredoxin reductase 1, cytoplasmic (Rattus norvegicus) (UniProt O89049). As to the kind of experiment: qHTS Assay for Substrates of Mammalian Selenoprotein Thioredoxin Reductase 1 (TrxR1) (AID 488772).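 Note: series mostly up to about 57 µM; a drop in NADPH fluorescence below the no-compound background marks a TrxR1 substrate.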 The gist of the method:
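In this dual-purpose format, potential substrates are identified from the first fluorescence read after selenite addition, not from the 8-minute delta. Rat enzyme is preincubated with NADPH and then with compound at ~22 deg C.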

The nature of assay [14]: qHTS for differential inhibitors of proliferation of Plasmodium falciparum line W2 (AID 1883).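 Note: parasites grown with compound for 72 h before lysis and staining.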 Note: potency is the fitted concentration of half-maximal effect. The settings on record: Potency: Plasmodium falciparum W2 proliferation inhibition.
The nature of assay [15]: qHTS for differential inhibitors of proliferation of Plasmodium falciparum line HB3 (AID 1886).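 Note: parasites grown with compound for 72 h before SYBR Green readout.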 Note: potency is the fitted concentration of half-maximal effect. The settings on record: Potency: Plasmodium falciparum HB3 proliferation inhibition.
For assay [16], the target named is Ferritin light chain (Equus caballus) (UniProt P02791). The experiment in a line: qHTS Validation Assay for Identification of Novel General Anesthetics (AID 2323). Note: series mostly up to about 77 µM. The gist of the method:
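Normalized fluorescence response, scaled between free 1-AMA and 1-AMA/apoferritin complex, fitted to a four-parameter Hill equation for concentration-effect values. Binding mix: 10 uM horse-spleen apoferritin, 50% saturated 1-AMA in PBS; read 380/535 nm after 10 min.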

The nature of assay [17]: Quantitative high throughput screen for delayed death inhibitors of the malarial parasite plastid, 96 hour incubation (AID 488745). Note: nearly all actives have a fitted effect of over 70% in size. Note: potency is the fitted concentration of half-maximal effect. Summed up: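 Two-generation (96 h) exposure of luciferase-reporter P. falciparum in erythrocytes, 2% hematocrit, 0.1% parasitemia final, 37 C, 5% CO2, RPMI 1640 with 0.5% Albumax. Growth inhibition scored by reduced luminescence.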
Assay [18] is described as follows: qHTS for differential inhibitors of proliferation of Plasmodium falciparum line Dd2 (AID 1882). Note: nearly all actives have a fitted effect of over 65% in size. Note: potency is the fitted concentration of half-maximal effect. The settings on record: Potency: Plasmodium falciparum Dd2 proliferation inhibition. The gist of the method:
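RBC culture, 0.3% parasitemia / 2.5% Hct final; cpd added by pin tool in DMSO; 72 h, 37 C, 5% CO2; lysis buffer + SYBR Green I, o/n RT dark; FI 485/535; norm. to artemisinin 0.29 uM and DMSO.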

Assay [19] in a line: qHTS Assay for Modulators of Human Peripheral Myelin Protein 22 (PMP22) Expression/Activity (AID 1967; active = well fitted curve in the direction sought with a large enough effect in the signal ratio; the % refers to the signal ratio). The gist of the method: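 Engineered MSC80 cells, Pmp22-promoter green and EF-alpha red luciferase reporters; 24h compound treatment at 37 °C. Concentration-response fits on green, red and ratio signals, each overlap-corrected, with %Activity normalized to untreated wells.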

Assay [20] is described as follows: qHTS Assay for Identification of Small Molecule Inducers of Hypoxia Response (AID 2120; active = well fitted curve in the direction sought with a large enough effect in the signal ratio, with a control signal flat, not every such curve was filed as active; the % refers to the signal ratio). The gist of the method: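 HRE-bla ME-180, 2500 cells/well, 0.5% dialyzed FBS medium; cpd titration, 17 h 37 degrees C; CCF4 2.5 h RT; Ex 405, Em 460/530 ratio -> %Activity, AC50.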

Sequence of DNA polymerase III PolC-type (Bacillus subtilis (strain 168)) (P13267 whole entry, looked up): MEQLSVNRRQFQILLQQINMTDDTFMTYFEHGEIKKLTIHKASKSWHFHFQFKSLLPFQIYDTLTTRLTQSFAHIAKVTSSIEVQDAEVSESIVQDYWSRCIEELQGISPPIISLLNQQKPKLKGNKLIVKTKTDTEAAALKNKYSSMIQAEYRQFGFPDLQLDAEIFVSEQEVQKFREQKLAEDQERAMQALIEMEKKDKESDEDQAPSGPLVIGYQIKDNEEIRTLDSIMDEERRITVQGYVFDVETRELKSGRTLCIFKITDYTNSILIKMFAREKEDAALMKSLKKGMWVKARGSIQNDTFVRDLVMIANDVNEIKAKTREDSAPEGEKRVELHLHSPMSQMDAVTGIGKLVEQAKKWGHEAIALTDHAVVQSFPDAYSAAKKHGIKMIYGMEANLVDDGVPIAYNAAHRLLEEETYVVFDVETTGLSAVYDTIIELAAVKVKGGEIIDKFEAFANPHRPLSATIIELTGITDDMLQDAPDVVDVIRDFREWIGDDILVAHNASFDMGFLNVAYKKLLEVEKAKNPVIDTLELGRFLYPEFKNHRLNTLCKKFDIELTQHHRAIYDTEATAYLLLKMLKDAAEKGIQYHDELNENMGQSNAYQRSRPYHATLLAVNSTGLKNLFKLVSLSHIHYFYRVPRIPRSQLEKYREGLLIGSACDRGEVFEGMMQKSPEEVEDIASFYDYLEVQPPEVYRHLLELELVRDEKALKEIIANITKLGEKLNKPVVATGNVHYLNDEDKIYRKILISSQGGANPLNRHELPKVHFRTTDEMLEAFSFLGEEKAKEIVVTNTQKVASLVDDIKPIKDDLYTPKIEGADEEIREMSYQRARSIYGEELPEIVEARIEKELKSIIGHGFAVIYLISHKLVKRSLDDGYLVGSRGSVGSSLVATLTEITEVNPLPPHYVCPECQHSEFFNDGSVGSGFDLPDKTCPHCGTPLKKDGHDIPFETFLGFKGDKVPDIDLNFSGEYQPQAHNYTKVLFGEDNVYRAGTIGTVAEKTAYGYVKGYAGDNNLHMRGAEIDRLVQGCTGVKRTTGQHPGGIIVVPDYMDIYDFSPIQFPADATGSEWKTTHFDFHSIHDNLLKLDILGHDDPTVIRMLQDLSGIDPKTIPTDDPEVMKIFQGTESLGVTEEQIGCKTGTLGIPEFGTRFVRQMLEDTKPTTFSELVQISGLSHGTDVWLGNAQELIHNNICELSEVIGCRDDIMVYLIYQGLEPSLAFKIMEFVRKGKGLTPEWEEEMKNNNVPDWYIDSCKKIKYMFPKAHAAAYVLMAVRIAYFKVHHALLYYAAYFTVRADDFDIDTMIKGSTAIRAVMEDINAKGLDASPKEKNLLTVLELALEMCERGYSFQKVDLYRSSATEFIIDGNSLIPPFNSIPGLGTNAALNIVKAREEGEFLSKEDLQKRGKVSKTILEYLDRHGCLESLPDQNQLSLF
Sequence of Ubiquitin carboxyl-terminal hydrolase 2 (Homo sapiens) (O75604 whole entry, looked up): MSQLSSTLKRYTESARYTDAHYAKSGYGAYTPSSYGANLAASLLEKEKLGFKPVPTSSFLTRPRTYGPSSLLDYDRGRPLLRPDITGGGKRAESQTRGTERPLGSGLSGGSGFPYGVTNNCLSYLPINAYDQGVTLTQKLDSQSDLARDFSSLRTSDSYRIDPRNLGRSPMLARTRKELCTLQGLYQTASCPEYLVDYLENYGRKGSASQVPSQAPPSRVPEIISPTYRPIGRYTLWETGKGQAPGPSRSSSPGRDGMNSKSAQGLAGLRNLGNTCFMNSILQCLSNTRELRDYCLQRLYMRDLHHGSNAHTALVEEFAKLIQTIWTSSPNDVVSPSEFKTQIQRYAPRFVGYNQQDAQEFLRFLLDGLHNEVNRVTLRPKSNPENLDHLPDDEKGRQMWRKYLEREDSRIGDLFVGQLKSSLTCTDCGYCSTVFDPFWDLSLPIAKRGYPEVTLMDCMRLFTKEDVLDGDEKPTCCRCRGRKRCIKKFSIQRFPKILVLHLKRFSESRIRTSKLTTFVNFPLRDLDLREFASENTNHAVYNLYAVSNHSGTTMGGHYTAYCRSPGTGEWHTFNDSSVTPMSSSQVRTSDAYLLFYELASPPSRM
Sequence of ATP-dependent DNA helicase Q1 (Homo sapiens) (P46063 whole entry, looked up): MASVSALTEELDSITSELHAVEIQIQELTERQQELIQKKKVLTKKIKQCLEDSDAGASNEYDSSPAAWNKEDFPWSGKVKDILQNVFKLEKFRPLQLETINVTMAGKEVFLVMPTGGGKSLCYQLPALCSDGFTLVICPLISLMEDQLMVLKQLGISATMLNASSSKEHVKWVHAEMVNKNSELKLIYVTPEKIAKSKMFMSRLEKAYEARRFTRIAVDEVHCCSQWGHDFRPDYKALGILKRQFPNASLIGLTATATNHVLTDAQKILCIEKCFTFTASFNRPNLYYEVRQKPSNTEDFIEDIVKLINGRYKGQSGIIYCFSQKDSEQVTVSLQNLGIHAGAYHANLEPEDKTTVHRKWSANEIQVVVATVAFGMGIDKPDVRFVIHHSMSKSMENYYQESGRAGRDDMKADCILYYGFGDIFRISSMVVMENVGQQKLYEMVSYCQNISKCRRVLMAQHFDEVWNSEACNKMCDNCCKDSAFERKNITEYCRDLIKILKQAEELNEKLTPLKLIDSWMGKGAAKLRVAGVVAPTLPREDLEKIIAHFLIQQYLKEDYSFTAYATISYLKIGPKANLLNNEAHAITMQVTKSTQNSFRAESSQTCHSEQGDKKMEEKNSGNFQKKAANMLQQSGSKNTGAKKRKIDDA
Sequence of Thioredoxin reductase 1, cytoplasmic (Rattus norvegicus) (O89049 whole entry, looked up): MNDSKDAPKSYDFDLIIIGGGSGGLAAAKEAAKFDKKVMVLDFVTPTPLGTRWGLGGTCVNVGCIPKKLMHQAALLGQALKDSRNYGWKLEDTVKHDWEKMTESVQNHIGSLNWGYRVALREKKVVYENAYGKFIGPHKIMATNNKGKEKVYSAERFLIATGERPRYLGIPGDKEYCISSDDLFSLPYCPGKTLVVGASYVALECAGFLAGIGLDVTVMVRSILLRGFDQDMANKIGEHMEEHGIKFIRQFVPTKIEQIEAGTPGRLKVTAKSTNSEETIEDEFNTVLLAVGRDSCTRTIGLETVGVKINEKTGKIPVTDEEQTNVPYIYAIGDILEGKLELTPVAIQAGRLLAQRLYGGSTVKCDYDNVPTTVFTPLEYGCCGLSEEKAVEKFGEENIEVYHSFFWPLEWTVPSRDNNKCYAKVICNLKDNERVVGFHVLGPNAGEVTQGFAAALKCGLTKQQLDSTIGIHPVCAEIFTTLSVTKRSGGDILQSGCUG
Sequence of Tumor susceptibility gene 101 protein (Homo sapiens) (Q99816 whole entry, looked up, the tested form may be a part): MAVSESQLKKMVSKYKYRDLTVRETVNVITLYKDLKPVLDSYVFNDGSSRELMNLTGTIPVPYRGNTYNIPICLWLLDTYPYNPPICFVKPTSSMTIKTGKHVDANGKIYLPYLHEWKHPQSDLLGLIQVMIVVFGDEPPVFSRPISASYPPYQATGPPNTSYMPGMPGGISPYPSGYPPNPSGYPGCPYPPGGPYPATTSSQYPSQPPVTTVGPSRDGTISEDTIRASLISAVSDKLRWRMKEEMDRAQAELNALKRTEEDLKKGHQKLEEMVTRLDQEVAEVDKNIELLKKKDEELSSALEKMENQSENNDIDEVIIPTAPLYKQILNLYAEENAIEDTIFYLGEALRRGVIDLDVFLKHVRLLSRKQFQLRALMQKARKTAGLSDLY
Sequence of Ferritin light chain (Equus caballus) (P02791 2-175 limits assumed): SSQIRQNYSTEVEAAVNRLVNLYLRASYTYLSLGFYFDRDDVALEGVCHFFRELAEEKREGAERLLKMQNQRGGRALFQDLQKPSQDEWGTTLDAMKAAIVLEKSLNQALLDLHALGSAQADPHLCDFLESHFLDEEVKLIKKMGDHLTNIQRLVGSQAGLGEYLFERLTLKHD

In the case of `CC(=O)[C@H]1CC[C@H]2[C@@H]3CCC4=CC(=O)CC[C@]4(C)[C@H]3CC[C@]12C`, the outcome in assay [1], in assay [2], in assay [3], in assay [5], in assay [8] and in assay [9] was inactive. Further, the compound was classed as inactive in assay [10] and in assay [13]. Further, the Potency entry in assay [4], in assay [6], in assay [7], in [11] and in assay [12] was “inactive” each time.
Turning to `COc1cc2ncnc(Nc3cccc(Cl)c3)c2cc1OC`, the Potency in assay [14] is 7.94 µM (active); in assay [15], 10 µM (active); in [17] it was 3.29 µM (active); in assay [12], 2.62 µM (active). Also, the compound was called inactive in [16], in [1], in [3], in assay [5], in assay [8] and in assay [9]. For the same compound, the compound was called inactive in assay [10] and in assay [13]. Further, the Potency result in assay [4] and in assay [6] was “inactive” in each case.
As to `COc1cc2nc(N3CCCN(C)CC3)nc(NC3CCN(Cc4ccccc4)CC3)c2cc1OC`, the Potency in [4] is 2.61 µM (active); in [6] it was 6.56 µM (active). Also, the result in [8], in assay [9], in assay [10] and in [13] was inactive.
In the case of `CCN1CCCC1CNC(=O)c1cc(S(N)(=O)=O)ccc1OC` (centres undefined), the Potency entry in [18], in [14], in assay [15], in assay [4], in [6] and in [7] was “inactive” throughout. Further, the Potency result in assay [17] and in [12] was “inactive” in each case. The result in [19], in assay [16], in [1], in assay [3], in assay [5] and in [8] was inactive. The outcome in [9], in assay [10] and in assay [13] was inactive.
With `Cc1noc(NS(=O)(=O)c2ccc(N)cc2)c1C`, in assay [20], the call was inactive.
In the case of `CC(C)NCC(O)c1ccc(NS(C)(=O)=O)cc1` (centres undefined), the Potency result in assay [18], in assay [15], in assay [4], in [6], in assay [7] and in [12] was “inactive” throughout. The call in assay [19], in [16], in [1], in assay [3], in assay [5] and in assay [8] was inactive. In addition, the call in [9], in assay [10] and in [13] was inactive.
On to `CC(=O)Oc1ccccc1C(=O)Nc1ncc([N+](=O)[O-])s1`, for which, in [20], the call was inactive.
Same read-out and setting: as for `Cc1ccnc2c1NC(=O)c1cccnc1N2C1CC1`, the entry is “inactive”.
In the case of `CC1CC2C3CCC4=CC(=O)C=C[C@]4(C)[C@@]3(F)[C@@H](O)C[C@]2(C)[C@@]1(O)C(=O)CO` (some centres undefined), the compound was called inactive in [3], in [5], in assay [8], in [9], in assay [10] and in assay [13]. For the same compound, the Potency entry in assay [4] and in [6] was “inactive” each time.
With `N[C@@H](Cc1ccc(O)c(O)c1)C(=O)O`, the result in assay [3], in assay [5], in assay [9], in assay [10] and in assay [13] was inactive. The Potency entry in [4] and in assay [6] was “inactive” throughout. Further, the Potency in assay [11] was 23.9 µM (active).
`CCN(CC)CC#CCOC(=O)C(O)(c1ccccc1)C1CCCCC1` (centres undefined): the Potency in [18] is 8.91 µM (active); in assay [14] it was 2.24 µM (active); in assay [15] it was 8.91 µM (active). Also, the compound was classed as inactive in assay [1], in [2], in assay [3], in assay [5], in [8] and in [9]. The compound was called inactive in [10] and in [13]. For the same compound, the Potency result in [4], in assay [6], in assay [7], in assay [11] and in assay [17] was “inactive” in each case.
Regarding `N=C(N)c1ccc(OCCCCCOc2ccc(C(=N)N)cc2)cc1`, the outcome in assay [20] was inactive.
The same measure, in the same setting: as for `O=C(O)c1cc(=O)[nH]c(=O)[nH]1`, the entry is “inactive”.
Take `CCN(CC)CCn1c(=O)c(Cc2ccc(OC)cc2)nc2ccccc21`: the compound was called inactive in [3], in [5], in [8], in [9], in assay [10] and in [13]. Further, the Potency entry in [4], in assay [6] and in [11] was “inactive” throughout.
For the compound `NC(=O)c1ccc2[nH]ccc2c1`, the outcome in [3], in assay [5], in assay [8], in assay [9], in [10] and in assay [13] was inactive. The Potency result in assay [4] and in assay [6] was “inactive” each time.
